Screens: PubChem, National Center for Advancing Translational Sciences (NCATS)
HTT prom inh: inhibits huntingtin promoter activity. HEK293 HTT promoter firefly luciferase reporter, 24 h. Potency, µM (doses to about 57.5 µM), hits mostly inhibitors. hit rate 0.93% among 48,000; further: nearly all actives have a fitted effect of over 50% in size
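HEK293 Fluc reporter, 2,500 cells/well, 24 h pre-culture; cpds up to 57.5 uM final, 24 h 37 degrees C; Dual-Glo, 10 min RT; normalized vehicle = 0%, zero RLU = -100%.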
GALC G270D act: raises human GALC G270D mutant activity in cells; 145M-Twi-hGALC-G270D cells (Twitcher mouse brain line with human GALC G270D), HMU-beta-Gal fluorescence, 48 h; Potency, µM (highest dose often 57.5 µM), usual class: activators; hit rate 0.1% among 45,000; further: nearly all actives have a fitted effect of over 65% in size
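Live 145M-Twi cells (Twitcher mouse brain-derived, GALC-null) stably expressing human GALC-G270D, with a wild-type GALC line, were compound-treated. Residual GALC activity was then read as fluorescence from 0.1 mM final HMU-β-gal at pH 5.2; higher signal means activation.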
NTMT1 inhibitor: inhibitors of human N-terminal methyltransferase NTMT1; hit rate 2.5% among 59,000; Potency, µM (doses to about 114 µM), usual class: inhibitors; NTMT1 MTase-Glo SAH luminescence, purified enzyme; AID 1645870; further: nearly all actives have a fitted effect of over 65% in size
Target sequence (Q9BV86 whole entry, looked up): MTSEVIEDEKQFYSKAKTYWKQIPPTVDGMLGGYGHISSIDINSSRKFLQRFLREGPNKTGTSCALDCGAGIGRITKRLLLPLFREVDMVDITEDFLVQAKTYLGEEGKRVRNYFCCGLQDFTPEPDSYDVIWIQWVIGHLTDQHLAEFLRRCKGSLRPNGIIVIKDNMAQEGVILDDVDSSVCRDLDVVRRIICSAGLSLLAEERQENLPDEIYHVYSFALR
FH mod: Identification of activators of human fumarate hydratase by quantitative high-throughput screening. Fumarate hydratase, mitochondrial (Homo sapiens), P07954. FH coupled MDH/diaphorase resazurin fluorescence, 15 min. Potency, µM (top dose mostly 79.9 µM), actives largely listed as inhibitors. hit rate 0.22% among 54,000. AID 1347055, 2019; further: the screen sought activators but most active calls are inhibition curves; nearly all actives have a fitted effect of over 45% in size
DRV1 agonist: agonists of human resolvin D1 receptor DRV1 (GPR32); O75388; activation, % at 76.9 µM; AID 1346428; hit rate 2.5% among 48,000; CHO-K1 GPR32 beta-arrestin PathHunter luminescence, 90 min; zero percent set by DMSO-only wells;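 active means activation of at least 60% and not above a set upper limit, about 1 call in 100 departs from these limits; inconclusive means activation of 40% to 60%, or above that upper limit; inactive means activation under 40%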
Target sequence (O75388 whole entry, looked up): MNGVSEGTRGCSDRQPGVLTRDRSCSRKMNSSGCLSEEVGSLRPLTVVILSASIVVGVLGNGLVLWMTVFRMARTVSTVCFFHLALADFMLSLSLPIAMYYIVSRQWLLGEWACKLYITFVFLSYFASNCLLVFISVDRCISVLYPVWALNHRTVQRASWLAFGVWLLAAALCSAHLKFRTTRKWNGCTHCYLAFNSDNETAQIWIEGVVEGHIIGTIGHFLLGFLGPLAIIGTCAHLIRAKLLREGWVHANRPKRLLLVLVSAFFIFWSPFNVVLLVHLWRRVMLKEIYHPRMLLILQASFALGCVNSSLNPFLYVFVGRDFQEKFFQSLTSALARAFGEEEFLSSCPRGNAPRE
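Agonism was scored as beta-arrestin recruitment to ProLink-fused GPR32 in stably transfected CHO-K1 cells, giving a chemiluminescent beta-Gal signal; compounds were incubated 90 min at 37 °C.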
HTT-AS promoter: HTT-AS promoter activation. HEK293 HTT-AS promoter firefly luciferase reporter, 24 h; response scale: percent change from vehicle, -100% = no light. Potency, µM (top dose mostly 57.5 µM), most hits filed as activators. hit rate 0.24% among 48,000. AID 1508624; further: nearly all actives have a fitted effect of over 55% in size
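HEK293 Fluc reporter, 2,500 cells/well, 24 h pre-culture; cpds up to 57.5 uM final, 24 h 37 degrees C; Dual-Glo, 10 min RT; normalized vehicle = 0%, zero RLU = -100%.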
Hits are given with their value; ! = not active in a repeat; [ ] = another dose, or the depositor's remark. Shown are actives, neighbours in structure and some others; about 4.7% of the full set was active somewhere. Unless noted, the call rests on the fitted dose curve; in most records, active means well fitted curve in the direction sought with a large enough effect; inconclusive means small, poorly fitted or top-dose-only effect, or another doubt; inactive means no such curve, though single readings can be large; an effect the other way counts as inactive or inconclusive.

For COC(=O)COc1ccc2oc(-c3ccc(OC)cc3)cc(=O)c2c1 the results were HTT prom inh inactive, GALC G270D act inactive, NTMT1 inhibitor inactive, FH mod inactive, DRV1 agonist inactive and HTT-AS promoter inconclusive.
Screening COc1ccccc1C(=O)OCc1cc(=O)n2c(C)csc2n1 returned HTT prom inh inactive, GALC G270D act inactive, NTMT1 inhibitor inactive, FH mod inactive, DRV1 agonist inactive and HTT-AS promoter 11.2µM.
`CCNC(=O)c1ccc2c(c1)sc1nc(-c3cccc(OC)c3)cn12` gave HTT prom inh inactive, GALC G270D act inactive, NTMT1 inhibitor inconclusive, FH mod inconclusive, DRV1 agonist inactive and HTT-AS promoter inconclusive.
`CC(=O)c1ccc(N2CCN(S(=O)(=O)c3ccc(-c4coc(C)n4)cc3)CC2)cc1` gave HTT prom inh inconclusive, GALC G270D act inactive, NTMT1 inhibitor inactive, FH mod inactive, DRV1 agonist 63 and HTT-AS promoter inactive.
Screening COc1ccc(OC)c(S(=O)(=O)N2CCC(n3c(C)nc4cccnc43)CC2)c1 returned DRV1 agonist 65.
Screening CC(C)n1ncnc1-c1cn2c(n1)-c1ccc(O[C@@H](C)C(N)=O)cc1OCC2 returned NTMT1 inhibitor inactive.
`O=C(O)c1cccc(Nc2ncnc3ccc(Br)cc23)c1` gave HTT prom inh inactive, GALC G270D act inactive, NTMT1 inhibitor inactive, FH mod inactive, DRV1 agonist inactive and HTT-AS promoter inactive.
`Cc1ccc(C(=O)NC(c2ccco2)c2cc(Cl)c3cccnc3c2O)cc1` (stereo not given) gave NTMT1 inhibitor inactive.
`COc1ccc(C(=O)Nc2ccc(NC(=O)c3cccs3)cc2)cc1OC` gave HTT prom inh inactive, GALC G270D act inactive, NTMT1 inhibitor inconclusive, FH mod 28µM[activator], DRV1 agonist inactive and HTT-AS promoter inactive.
CC(C)C(=O)Nc1cccc(C(=O)Nc2nnc(CC(C)(C)C)s2)c1 was read as HTT prom inh inconclusive, GALC G270D act inactive, NTMT1 inhibitor inactive, FH mod inactive, DRV1 agonist 62 and HTT-AS promoter inactive[11.5 µM].
For CCOc1cc(C(Nc2cc(C)ccn2)c2ccc3cccnc3c2O)ccc1OC (stereo not given) the results were HTT prom inh 35µM, GALC G270D act inactive, NTMT1 inhibitor inactive, FH mod inactive, DRV1 agonist inactive and HTT-AS promoter inactive.
Screening Cc1nc2c(C(=O)NCCc3ccc(Cl)cc3)c[nH]n2c(=O)c1Cc1ccccc1F returned HTT prom inh inactive, GALC G270D act inactive, NTMT1 inhibitor inactive, FH mod inconclusive, DRV1 agonist inactive and HTT-AS promoter inactive.
For O=C(Nc1ccc(Cl)c(S(=O)(=O)N2CCOCC2)c1)c1ccc(S(=O)(=O)N2CCOCC2)cc1 the results were NTMT1 inhibitor inactive.
Screening COc1cccc2sc(NC(=O)c3ccc(S(=O)(=O)N4CCC(C)CC4)cc3)nc12 returned HTT prom inh 28µM, GALC G270D act inactive, NTMT1 inhibitor inactive, FH mod inactive, DRV1 agonist inactive and HTT-AS promoter inactive.
Screening CC(=CC(=O)Nc1ccccc1C(=O)O)c1ccc2ccccc2c1 returned HTT prom inh inactive, NTMT1 inhibitor 34µM, FH mod inactive and HTT-AS promoter inactive.
`Cc1cc(OCCCSc2nc(-c3ccc(C(C)(C)C)cc3)nc3cc(=O)[nH]n23)ccc1Cl` gave HTT prom inh inactive, GALC G270D act inactive, NTMT1 inhibitor 50µM!, FH mod inconclusive, DRV1 agonist inactive and HTT-AS promoter inactive.
For COc1cc(OC)c(C2Nc3ccccc3-c3nnc(SCc4ccccc4)nc3O2)cc1OC (stereo not given) the results were HTT prom inh inactive, GALC G270D act inactive, NTMT1 inhibitor inactive, FH mod inactive, DRV1 agonist 64 and HTT-AS promoter inactive.
`CCOC(=O)c1c(-c2ccc(C)o2)csc1NC(=O)CSc1nnnn1-c1ccccc1` gave NTMT1 inhibitor 3.5µM.
`O=C(NCc1ccc(Cl)cc1)C1CCC(CNS(=O)(=O)c2ccccc2)CC1` (stereo not given) gave HTT prom inh inactive, GALC G270D act inactive, NTMT1 inhibitor inactive, FH mod inactive, DRV1 agonist 83.0 and HTT-AS promoter inactive.
For COCCCNc1nc(NCc2ccccc2OC)c2cnn(C)c2n1 the results were HTT prom inh inconclusive, GALC G270D act inactive, NTMT1 inhibitor inconclusive, FH mod inactive, DRV1 agonist 75 and HTT-AS promoter inactive.
Screening CCOc1ccc2ncc3c(-c4cccc(OC)c4)nn(-c4ccccc4)c3c2c1 returned HTT prom inh inactive, GALC G270D act inactive, NTMT1 inhibitor 89µM, FH mod inactive, DRV1 agonist inactive and HTT-AS promoter inactive.
CC/C=C\C[C@H]1C(=O)C=C[C@@H]1CCCCCCCC(=O)O was read as NTMT1 inhibitor inactive and FH mod inactive.
For COC(=O)c1ccc2c(c1)N(CC(=O)Nc1cccc(C(F)(F)F)c1)C(=O)c1ccccc1S2 the results were HTT prom inh inactive, GALC G270D act inactive, NTMT1 inhibitor inactive, FH mod inactive, DRV1 agonist 107 and HTT-AS promoter inactive.
O=C(NCc1ccco1)c1c[nH]c2ccc(S(=O)(=O)Nc3ccc(F)cc3F)cc2c1=O was read as HTT prom inh inactive, GALC G270D act inactive, NTMT1 inhibitor inactive, FH mod inconclusive, DRV1 agonist 62.8 and HTT-AS promoter inactive.
Cn1ncc2c(NCc3ccccc3Cl)nc(NCCO)nc21 was read as HTT prom inh inactive, GALC G270D act inactive, NTMT1 inhibitor inconclusive, FH mod inactive, DRV1 agonist inactive and HTT-AS promoter inactive.
Screening CC(=O)c1cccc(NC(=O)CN2C(=O)c3cccnc3Sc3ccccc32)c1 returned HTT prom inh inactive, GALC G270D act inactive, NTMT1 inhibitor inactive, FH mod inactive, DRV1 agonist inactive and HTT-AS promoter inactive.
For O=C1Nc2ccc(I)cc2/C1=C/c1cc(Br)c(O)c(Br)c1 the results were NTMT1 inhibitor 3.55µM, FH mod 28.2µM and DRV1 agonist inactive.
For COc1ccc2nc(NC(=O)c3cc(=O)c4ccccc4o3)sc2c1 the results were HTT prom inh inactive, GALC G270D act inactive, NTMT1 inhibitor inconclusive, FH mod inactive, DRV1 agonist inactive and HTT-AS promoter 3.2µM.
